# From the supplement of paper PMC11732987, “Enantioselective OTUD7B fragment discovery through chemoproteomics screening and high-throughput optimisation” (Communications Chemistry, 2025)
# Values without a mark were called inactive.
# Legend:
# Assay in all cases: log2 ratio of Biotin-Ahx-Ub-VS probe labelling (fragment/DMSO); higher = less target engagement (more negative = stronger competition), active = hit call of the paper (q ≤ 0.05, log2 ratio ≤ -1)
# Conditions in all cases: compound concentration: 200 uM; treatment time: 3 h
# [1] = target: T1, USP42 (UniProt Q9H9J4)
# T1 sequence (whole entry): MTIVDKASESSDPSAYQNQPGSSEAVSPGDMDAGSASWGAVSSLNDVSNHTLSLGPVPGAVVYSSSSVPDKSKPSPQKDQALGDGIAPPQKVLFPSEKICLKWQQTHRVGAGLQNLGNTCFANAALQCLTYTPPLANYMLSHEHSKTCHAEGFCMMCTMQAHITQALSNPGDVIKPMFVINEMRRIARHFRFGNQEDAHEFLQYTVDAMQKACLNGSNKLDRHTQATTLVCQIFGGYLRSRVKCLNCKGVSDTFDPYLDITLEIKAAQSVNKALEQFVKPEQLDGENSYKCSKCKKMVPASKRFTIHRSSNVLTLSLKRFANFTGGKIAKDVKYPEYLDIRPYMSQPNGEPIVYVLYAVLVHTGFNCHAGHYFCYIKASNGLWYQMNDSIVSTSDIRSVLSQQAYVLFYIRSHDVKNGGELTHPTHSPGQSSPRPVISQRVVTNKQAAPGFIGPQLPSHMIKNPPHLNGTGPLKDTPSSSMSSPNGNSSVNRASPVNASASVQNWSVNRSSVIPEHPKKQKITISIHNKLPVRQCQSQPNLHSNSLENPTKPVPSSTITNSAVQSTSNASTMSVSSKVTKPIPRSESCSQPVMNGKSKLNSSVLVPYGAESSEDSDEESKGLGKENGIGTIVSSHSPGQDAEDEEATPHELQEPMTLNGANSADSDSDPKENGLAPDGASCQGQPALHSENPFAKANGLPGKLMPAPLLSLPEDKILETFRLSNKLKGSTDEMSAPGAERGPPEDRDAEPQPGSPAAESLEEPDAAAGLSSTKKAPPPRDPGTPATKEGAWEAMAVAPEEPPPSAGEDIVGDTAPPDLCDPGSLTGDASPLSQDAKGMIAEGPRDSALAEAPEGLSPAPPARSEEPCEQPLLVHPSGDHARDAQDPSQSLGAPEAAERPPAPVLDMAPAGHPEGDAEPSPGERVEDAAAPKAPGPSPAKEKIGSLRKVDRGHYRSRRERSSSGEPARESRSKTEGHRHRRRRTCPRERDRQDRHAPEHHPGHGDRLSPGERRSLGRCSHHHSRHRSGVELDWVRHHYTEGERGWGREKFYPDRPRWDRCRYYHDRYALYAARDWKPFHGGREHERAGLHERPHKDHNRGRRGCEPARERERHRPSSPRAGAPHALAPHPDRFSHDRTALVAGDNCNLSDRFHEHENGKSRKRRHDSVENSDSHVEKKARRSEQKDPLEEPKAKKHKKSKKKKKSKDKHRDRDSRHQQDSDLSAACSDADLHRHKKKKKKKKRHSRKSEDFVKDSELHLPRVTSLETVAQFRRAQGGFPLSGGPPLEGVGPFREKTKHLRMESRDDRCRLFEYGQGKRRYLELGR
# Summary of the method: (§1)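 Using Biotin-Ahx-Ub-VS at 0.5 µM final for 1 h, DUBs were labelled in HEK293T lysate (495 µg per sample) that had first been treated in triplicate with fragment at 200 µM or vehicle for 3 h. NeutrAvidin enrichment, LysC and trypsin digestion and diaPASEF LC-MS/MS followed. Spectronaut label-free quantities were global-median-normalised. Values are average log2 fragment/vehicle ratios by unpaired t-test, using proteins with ≥2 unique peptides.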
# [2] = target: USP46 (UniProt P62068)
# Summary of the method: as §1
# [3] = target: T2, USP47 (UniProt Q96K76)
# T2 sequence (whole entry): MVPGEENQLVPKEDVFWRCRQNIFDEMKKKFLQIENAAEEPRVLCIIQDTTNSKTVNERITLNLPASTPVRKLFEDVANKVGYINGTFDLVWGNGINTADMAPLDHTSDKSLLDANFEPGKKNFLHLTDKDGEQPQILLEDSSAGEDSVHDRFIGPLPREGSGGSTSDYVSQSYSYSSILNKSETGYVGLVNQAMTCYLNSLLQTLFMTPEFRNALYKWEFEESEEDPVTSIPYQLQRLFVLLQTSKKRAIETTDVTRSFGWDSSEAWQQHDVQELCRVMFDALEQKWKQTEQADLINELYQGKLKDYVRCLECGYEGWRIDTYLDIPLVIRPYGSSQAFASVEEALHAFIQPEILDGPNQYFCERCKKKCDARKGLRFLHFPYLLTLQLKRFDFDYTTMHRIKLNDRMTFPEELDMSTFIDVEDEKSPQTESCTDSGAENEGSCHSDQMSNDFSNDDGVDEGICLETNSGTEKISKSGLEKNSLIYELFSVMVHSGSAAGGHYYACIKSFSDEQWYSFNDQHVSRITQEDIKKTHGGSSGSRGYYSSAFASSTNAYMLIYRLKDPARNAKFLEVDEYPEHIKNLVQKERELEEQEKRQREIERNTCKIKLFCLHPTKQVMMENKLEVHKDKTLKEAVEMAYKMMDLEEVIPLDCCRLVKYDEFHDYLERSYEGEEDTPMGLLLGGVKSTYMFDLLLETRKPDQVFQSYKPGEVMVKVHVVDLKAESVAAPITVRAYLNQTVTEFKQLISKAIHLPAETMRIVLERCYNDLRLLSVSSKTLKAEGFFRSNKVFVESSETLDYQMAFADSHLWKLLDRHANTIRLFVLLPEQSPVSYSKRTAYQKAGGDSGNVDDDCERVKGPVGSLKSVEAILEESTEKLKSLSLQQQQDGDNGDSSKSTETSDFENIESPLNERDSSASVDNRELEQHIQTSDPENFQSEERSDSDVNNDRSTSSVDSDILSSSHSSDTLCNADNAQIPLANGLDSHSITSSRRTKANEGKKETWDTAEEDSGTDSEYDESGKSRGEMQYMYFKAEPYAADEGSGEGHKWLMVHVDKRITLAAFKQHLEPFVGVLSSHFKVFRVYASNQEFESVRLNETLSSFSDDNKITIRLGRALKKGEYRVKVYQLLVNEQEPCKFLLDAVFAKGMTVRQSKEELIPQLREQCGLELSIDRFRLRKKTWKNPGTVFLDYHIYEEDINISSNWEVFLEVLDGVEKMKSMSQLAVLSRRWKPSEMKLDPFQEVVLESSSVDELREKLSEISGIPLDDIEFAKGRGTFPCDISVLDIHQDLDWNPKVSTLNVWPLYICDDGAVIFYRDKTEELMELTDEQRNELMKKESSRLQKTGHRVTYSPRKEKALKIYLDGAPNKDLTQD
# Summary of the method: as §1
# [4] = target: T3, USP48 (UniProt Q86UV5)
# T3 sequence (whole entry): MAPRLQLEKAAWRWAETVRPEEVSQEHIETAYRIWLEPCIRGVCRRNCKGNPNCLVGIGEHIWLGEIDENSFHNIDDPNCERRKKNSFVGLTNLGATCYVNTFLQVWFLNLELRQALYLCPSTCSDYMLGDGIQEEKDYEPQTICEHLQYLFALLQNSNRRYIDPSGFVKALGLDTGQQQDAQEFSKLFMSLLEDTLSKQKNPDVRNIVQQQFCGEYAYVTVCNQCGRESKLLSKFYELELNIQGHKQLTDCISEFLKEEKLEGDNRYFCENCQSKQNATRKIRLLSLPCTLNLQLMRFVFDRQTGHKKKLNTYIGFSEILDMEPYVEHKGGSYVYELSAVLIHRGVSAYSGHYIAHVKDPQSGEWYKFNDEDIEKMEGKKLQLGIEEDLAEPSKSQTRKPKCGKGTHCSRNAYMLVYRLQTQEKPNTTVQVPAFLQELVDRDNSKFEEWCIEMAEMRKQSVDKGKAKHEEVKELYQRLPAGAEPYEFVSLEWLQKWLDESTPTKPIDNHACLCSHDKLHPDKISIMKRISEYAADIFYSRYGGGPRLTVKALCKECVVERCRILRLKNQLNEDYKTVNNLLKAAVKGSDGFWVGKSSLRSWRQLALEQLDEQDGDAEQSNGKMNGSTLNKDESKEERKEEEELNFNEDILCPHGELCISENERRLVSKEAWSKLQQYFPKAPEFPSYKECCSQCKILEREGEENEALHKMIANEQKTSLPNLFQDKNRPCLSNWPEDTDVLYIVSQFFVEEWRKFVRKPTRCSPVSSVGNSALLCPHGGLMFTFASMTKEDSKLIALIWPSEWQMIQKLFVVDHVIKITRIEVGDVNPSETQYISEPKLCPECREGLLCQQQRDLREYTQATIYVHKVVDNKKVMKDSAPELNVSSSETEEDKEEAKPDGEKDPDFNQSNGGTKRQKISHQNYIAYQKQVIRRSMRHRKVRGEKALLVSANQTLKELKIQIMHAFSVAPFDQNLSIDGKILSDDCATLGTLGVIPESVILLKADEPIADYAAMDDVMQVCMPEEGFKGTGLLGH
# Summary of the method: as §1
# [5] = target: T4, USP5 (UniProt P45974)
# T4 sequence (whole entry): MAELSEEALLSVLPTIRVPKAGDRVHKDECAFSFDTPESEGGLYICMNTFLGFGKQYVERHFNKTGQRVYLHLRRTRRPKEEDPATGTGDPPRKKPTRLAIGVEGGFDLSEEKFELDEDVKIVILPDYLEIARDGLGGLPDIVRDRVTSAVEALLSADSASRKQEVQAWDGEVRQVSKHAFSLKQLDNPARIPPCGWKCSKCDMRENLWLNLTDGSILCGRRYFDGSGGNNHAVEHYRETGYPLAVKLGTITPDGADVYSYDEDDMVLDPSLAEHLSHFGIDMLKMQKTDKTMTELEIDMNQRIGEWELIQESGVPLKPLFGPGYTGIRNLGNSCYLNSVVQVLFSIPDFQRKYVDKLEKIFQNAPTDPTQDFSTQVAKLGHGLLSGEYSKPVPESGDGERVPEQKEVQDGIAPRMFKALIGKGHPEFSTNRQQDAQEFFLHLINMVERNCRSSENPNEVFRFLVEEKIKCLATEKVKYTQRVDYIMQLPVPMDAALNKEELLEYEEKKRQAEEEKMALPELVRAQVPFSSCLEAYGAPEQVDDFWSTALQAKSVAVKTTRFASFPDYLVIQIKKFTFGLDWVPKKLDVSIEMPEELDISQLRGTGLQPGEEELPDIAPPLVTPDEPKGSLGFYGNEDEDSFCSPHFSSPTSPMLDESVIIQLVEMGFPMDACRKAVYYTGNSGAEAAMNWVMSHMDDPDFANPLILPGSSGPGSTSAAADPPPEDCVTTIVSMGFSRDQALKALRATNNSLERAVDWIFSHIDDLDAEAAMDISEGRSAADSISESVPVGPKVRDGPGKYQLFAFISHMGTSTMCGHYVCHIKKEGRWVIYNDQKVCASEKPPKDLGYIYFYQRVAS
# Summary of the method: as §1
# [6] = target: USP54 (UniProt Q70EL1)
# Summary of the method: as §1
# [7] = target: USP7 (UniProt Q93009)
# Summary of the method: as §1
# [8] = target: T5, USP8 (UniProt P40818)
# T5 sequence (whole entry): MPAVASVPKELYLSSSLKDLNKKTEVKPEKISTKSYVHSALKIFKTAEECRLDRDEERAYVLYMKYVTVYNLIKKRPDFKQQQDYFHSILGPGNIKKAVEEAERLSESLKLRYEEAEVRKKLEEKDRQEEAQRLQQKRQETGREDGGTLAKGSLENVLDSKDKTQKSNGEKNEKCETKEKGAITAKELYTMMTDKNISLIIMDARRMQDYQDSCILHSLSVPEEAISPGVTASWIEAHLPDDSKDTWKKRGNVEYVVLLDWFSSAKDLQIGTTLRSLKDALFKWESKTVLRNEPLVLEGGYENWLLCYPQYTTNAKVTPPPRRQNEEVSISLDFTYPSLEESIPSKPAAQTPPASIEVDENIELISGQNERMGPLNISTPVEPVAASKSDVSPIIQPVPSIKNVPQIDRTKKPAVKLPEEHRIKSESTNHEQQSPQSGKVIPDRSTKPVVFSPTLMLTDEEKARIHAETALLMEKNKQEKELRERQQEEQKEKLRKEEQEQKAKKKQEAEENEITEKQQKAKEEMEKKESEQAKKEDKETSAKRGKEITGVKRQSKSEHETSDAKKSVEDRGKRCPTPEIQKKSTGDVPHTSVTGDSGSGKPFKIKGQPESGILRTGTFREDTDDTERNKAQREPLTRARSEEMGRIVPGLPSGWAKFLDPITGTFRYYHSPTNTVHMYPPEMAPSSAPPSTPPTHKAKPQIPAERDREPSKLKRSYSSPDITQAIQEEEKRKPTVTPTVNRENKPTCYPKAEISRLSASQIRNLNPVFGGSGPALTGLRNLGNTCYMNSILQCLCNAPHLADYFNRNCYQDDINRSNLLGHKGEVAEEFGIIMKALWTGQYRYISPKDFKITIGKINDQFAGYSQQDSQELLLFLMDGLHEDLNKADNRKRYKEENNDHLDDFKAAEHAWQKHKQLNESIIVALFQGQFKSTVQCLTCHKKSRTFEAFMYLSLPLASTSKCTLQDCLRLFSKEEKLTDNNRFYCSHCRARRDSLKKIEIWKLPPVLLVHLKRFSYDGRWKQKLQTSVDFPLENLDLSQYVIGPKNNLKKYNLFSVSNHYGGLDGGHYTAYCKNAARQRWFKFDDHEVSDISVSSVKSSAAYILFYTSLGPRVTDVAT
# Summary of the method: as §1
# [9] = target: USP9X (UniProt Q93008)
# Summary of the method: as §1
# [10] = target: UniProt O00487
# Summary of the method: as §1
# Chain of USP7 (Q93009 whole entry, looked up): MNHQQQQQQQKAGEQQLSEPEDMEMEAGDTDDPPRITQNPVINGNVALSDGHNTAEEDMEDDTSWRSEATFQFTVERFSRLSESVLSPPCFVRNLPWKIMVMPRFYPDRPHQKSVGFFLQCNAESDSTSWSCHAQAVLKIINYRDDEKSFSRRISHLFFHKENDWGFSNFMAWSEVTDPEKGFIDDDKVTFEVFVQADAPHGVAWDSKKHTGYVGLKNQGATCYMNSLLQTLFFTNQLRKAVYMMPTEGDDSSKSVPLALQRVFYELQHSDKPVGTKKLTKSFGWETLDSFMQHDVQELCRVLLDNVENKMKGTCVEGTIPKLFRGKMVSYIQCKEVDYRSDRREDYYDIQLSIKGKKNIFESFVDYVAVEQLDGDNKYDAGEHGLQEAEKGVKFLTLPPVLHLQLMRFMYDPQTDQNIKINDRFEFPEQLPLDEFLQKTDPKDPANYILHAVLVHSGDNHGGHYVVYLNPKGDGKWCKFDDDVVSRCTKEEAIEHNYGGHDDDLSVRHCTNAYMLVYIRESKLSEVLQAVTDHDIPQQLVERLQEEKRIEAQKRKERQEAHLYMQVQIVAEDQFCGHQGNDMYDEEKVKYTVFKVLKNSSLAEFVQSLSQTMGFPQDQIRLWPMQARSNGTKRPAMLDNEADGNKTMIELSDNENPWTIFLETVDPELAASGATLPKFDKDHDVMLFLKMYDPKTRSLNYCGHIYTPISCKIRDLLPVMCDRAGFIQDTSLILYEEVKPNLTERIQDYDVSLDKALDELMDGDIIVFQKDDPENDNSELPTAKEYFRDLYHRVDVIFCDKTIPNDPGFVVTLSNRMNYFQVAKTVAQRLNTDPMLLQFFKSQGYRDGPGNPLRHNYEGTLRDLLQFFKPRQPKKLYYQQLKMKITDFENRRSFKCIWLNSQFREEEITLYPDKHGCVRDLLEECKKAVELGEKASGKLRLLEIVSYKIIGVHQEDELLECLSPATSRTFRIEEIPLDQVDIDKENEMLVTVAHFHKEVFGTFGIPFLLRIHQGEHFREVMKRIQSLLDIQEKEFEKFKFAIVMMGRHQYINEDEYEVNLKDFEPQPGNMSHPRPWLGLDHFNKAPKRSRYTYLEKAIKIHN
# Chain of USP9X (Q93008 whole entry): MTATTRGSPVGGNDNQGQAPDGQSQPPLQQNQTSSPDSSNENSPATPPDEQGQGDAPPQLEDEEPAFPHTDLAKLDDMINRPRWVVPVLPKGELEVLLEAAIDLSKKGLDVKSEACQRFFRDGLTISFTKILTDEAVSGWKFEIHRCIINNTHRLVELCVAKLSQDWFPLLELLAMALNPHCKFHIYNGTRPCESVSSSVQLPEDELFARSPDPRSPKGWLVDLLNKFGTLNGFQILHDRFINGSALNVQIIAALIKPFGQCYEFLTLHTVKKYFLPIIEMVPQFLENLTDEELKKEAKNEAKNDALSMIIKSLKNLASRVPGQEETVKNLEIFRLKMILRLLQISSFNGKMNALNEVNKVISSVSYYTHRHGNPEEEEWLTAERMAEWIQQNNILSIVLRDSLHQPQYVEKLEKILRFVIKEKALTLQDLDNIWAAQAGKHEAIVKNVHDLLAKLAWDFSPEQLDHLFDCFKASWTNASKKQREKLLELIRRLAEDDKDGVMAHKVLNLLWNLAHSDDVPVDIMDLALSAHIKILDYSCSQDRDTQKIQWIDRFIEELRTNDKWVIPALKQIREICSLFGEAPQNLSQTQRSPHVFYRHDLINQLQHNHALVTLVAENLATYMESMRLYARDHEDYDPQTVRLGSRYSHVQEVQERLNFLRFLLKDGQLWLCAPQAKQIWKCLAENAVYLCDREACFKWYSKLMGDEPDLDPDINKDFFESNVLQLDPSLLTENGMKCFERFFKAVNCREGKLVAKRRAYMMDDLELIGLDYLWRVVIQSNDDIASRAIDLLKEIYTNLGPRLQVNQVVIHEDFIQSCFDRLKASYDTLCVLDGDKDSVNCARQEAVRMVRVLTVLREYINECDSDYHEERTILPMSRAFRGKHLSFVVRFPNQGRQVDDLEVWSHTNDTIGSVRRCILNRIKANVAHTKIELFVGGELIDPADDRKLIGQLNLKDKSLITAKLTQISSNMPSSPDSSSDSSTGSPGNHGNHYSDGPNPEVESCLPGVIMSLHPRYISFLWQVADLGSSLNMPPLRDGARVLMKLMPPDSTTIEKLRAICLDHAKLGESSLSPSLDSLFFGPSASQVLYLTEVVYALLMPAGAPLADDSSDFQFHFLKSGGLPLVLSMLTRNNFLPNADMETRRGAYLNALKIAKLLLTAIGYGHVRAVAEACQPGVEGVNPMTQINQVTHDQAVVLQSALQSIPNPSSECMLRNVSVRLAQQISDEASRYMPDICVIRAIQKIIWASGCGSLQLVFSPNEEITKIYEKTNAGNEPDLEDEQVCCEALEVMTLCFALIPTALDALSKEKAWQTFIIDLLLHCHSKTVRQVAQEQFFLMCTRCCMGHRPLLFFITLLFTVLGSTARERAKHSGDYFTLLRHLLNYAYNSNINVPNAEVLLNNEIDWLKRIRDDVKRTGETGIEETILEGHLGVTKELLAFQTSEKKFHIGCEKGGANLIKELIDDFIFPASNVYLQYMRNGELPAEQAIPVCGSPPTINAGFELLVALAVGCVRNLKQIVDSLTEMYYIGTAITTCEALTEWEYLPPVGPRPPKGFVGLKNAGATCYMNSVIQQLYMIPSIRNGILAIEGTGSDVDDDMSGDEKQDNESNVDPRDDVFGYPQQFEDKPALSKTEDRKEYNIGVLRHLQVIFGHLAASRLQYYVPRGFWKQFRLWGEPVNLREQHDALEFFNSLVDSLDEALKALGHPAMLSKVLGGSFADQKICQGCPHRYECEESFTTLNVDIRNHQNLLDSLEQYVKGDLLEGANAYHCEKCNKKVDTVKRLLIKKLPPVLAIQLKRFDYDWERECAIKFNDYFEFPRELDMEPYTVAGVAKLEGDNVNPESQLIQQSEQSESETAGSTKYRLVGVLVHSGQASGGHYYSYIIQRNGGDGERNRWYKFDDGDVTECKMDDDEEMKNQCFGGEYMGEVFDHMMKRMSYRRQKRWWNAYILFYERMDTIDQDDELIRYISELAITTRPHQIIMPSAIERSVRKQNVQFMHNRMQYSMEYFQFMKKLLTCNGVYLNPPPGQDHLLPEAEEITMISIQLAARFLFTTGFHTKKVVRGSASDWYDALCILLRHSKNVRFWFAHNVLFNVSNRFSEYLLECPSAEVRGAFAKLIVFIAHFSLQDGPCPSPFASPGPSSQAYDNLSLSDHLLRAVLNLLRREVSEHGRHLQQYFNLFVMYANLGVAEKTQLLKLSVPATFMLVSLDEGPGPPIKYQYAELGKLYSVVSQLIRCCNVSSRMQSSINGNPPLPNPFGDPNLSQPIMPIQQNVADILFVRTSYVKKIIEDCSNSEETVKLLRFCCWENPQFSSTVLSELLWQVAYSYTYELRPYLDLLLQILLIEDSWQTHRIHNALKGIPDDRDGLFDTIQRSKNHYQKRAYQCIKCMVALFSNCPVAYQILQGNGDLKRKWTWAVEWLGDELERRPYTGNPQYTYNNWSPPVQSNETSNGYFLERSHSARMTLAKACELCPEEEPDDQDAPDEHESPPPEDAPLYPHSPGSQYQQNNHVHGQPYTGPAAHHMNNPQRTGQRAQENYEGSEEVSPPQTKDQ
# Chain of UniProt O00487 (O00487 whole entry): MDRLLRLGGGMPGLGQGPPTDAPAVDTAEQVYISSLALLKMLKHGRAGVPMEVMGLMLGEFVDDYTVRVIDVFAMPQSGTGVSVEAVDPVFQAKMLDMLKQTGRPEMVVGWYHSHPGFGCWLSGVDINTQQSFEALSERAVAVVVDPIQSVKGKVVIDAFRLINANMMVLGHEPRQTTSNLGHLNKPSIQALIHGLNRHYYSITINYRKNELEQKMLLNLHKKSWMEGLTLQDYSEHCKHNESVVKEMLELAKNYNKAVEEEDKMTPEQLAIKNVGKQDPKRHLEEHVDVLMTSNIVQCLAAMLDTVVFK
# Chain of USP46 (P62068 whole entry): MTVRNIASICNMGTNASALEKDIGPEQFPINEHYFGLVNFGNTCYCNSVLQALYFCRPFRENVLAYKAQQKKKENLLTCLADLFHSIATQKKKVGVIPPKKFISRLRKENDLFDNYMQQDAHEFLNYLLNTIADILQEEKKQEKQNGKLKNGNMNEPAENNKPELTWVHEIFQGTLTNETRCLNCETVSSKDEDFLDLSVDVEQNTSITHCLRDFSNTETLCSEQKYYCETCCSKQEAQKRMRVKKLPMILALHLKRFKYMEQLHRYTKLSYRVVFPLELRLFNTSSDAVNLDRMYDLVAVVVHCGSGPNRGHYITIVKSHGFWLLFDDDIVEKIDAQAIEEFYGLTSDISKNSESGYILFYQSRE
SMILES,log2 ratio of Biotin-Ahx-Ub-VS probe labelling [1],log2 ratio of Biotin-Ahx-Ub-VS probe labelling [2],log2 ratio of Biotin-Ahx-Ub-VS probe labelling [3],log2 ratio of Biotin-Ahx-Ub-VS probe labelling [4],log2 ratio of Biotin-Ahx-Ub-VS probe labelling [5],log2 ratio of Biotin-Ahx-Ub-VS probe labelling [6],log2 ratio of Biotin-Ahx-Ub-VS probe labelling [7],log2 ratio of Biotin-Ahx-Ub-VS probe labelling [8],log2 ratio of Biotin-Ahx-Ub-VS probe labelling [9],log2 ratio of Biotin-Ahx-Ub-VS probe labelling [10]
O=C(CCl)N1CCN(c2nc3ccccc3o2)CC1,0.952,-0.372,-0.362,-0.829,-0.993,-0.173,-1.99 (active),-0.223,-0.248,-0.0834
N#Cc1cnn(-c2ccccc2)c1NC(=O)CCl,-0.0771,-0.0464,-0.263,-0.451,-0.203,0.718,-0.45,-0.512,-0.317,-0.0605
Cl.O=C(CCl)NC1(c2ncccn2)CCC1,0.259,0.267,-0.186,-0.0959,-0.174,-0.292,-0.0088,-0.47,0.117,0.0465
